# In the library only some 3.1% were active in any assay of this set; here they are far more common.
# BioA inh = inhibitors of Mycobacterium tuberculosis BioA enzyme. 360,000 compounds, 0.096% hits. inhibition, % at 9.99 µM. purified M. tuberculosis BioA enzyme, plate reader. AID 602481; in the data active means inhibition above about 40%
# FadD28 FP inh = inhibitors of Mycobacterium tuberculosis FadD28 bisubstrate binding | AID 588549 | inhibition, % at 12.5 µM | FadD28 bisubstrate probe binding, fluorescence polarization | 360,000 compounds, 0.22% hits; in the data active means inhibition above about 8.5%, passing the limit was not always enough
# Mtb FBA inh = inhibitors of M. tuberculosis fructose-bisphosphate aldolase | P9WQA3 | purified M. tuberculosis FBA, fluorescence read-out | inhibition, % at 1 µM | 360,000 compounds, 2.3% hits | AID 588726; in the data active means inhibition above about 27%;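 further: 0% = vehicle and 100% = reference inhibitor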
# Target sequence (P9WQA3 whole entry, looked up): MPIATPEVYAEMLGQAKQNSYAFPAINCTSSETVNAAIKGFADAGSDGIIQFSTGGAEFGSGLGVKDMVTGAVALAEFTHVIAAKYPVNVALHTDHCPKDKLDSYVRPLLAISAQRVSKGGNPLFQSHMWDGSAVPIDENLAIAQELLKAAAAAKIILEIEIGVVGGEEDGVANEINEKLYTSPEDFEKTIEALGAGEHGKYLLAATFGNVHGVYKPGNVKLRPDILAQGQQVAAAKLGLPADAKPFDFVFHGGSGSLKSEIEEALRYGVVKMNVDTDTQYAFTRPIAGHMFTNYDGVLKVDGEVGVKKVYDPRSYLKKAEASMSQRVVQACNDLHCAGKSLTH
# GDH-TPI inh = counter-screen for M. tuberculosis FBA inhibitors: GDH-TPI coupled enzymes | GDH-TPI coupled enzyme counterscreen, NADH absorbance | inhibition, % at 4.8 µM | 360,000 compounds, 1.2% hits | AID 588335; in the data active means inhibition above about 30%;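 further: 0% = DMSO wells and 100% = wells lacking the enzyme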
# 3CLpro inhibitor = SARS-CoV 3CLpro protease inhibition | 290,000 compounds, 0.14% hits | recombinant SARS-CoV 3CLpro, quenched FRET peptide cleavage | inhibition, % at 6 µM; in the data active means inhibition above about 12%
# * hit, by the source's call; u = inconclusive; x = not tested or not shown; + = active, no number.
SMILES,BioA inh,FadD28 FP inh,Mtb FBA inh,GDH-TPI inh,3CLpro inhibitor
NC(=S)N/N=C/c1cccc(/C=N/NC(N)=S)c1,x,0,-1,37*,-5
COc1cc(/C=C2/S/C(=N/S(=O)(=O)c3ccccc3)NC2=O)c([N+](=O)[O-])cc1OC,-3,4,-5,26,-10
CC(C)C#Cc1ccc2c(c1)O[C@H](CN(C)CC1CCOCC1)[C@H](C)CN([C@@H](C)CO)S2(=O)=O,-1,x,x,x,x
COc1ccc(-c2c(C)oc3c(CN4CCCCC4C)c(O)ccc3c2=O)cc1 (configuration not stated),5,-2,174*,10,1
CN(C)CCNc1oc(-c2ccccc2F)nc1C#N,-2,0,145*,16,-4
O=C(c1ccc2ccccc2c1)C1CCCN(C(=O)c2cnccn2)C1 (configuration not stated),0,-4,9,-2,1
COc1ccc(NC(=O)CN2C(=O)S/C(=C/c3cccn3-c3ccc(C(=O)O)cc3)C2=O)cc1,0,0,1,9,-2
COc1ccc(S(=O)(=O)N2CCN(Cc3ccc(Cl)cc3)CC2)cc1,x,-2,-2,1,-1
CCCN1C[C@@H](C)[C@@H](OC)CN(C)C(=O)c2cc(NC(=O)COC)ccc2OC[C@H]1C,0,x,x,x,x
CNC(=O)C[C@@H]1CC[C@@H]2[C@H](COc3ccc(NC(=O)c4cnccn4)cc3C(=O)N2C)O1,9,x,x,x,x
Cc1cccc2cc3ccccc3nc12,x,-1,14,8,x
Cc1ccc(/C=N/NC(=O)c2ccc3ccccc3c2)s1,-2,-2,-1,32*,-3
CCN1CCN(Cc2c(O)ccc3c(=O)c(-c4ccccc4OC)coc23)CC1,x,0,119*,28,-5
CC(C)NC(=O)N(C)C[C@H]1OCCCC[C@H](C)Oc2ccc(NS(=O)(=O)c3cccs3)cc2C(=O)N([C@@H](C)CO)C[C@@H]1C,0,x,x,x,x
COc1ccc(/C=N\NC(=O)c2ccccc2)cc1COc1ccccc1,0,-5,1,8,-2
O=C(O)CCCN1C(=O)/C(=C/c2ccc(-c3nc4ccccc4s3)o2)SC1=S,-1,8.6*,-3,8,-4
CCCCn1c(NS(=O)(=O)c2ccccc2)c(S(=O)(=O)c2ccc(C)cc2)c2nc3ccccc3nc21,x,u,4,15,-2
CCCNC(=O)C12CCC(C)(c3nc4cc(C)c(C)cc4nc31)C2(C)C (configuration not stated),-2,-1,2,55*,0
O=C(Nc1ccccc1C(=O)N/N=C/c1ccco1)c1ccccc1Cl,-3,-3,0,28,11
COc1ccc(CN(C)C[C@@H]2Oc3ccc(NC(=O)C4CCCCC4)cc3C(=O)N([C@@H](C)CO)C[C@@H]2C)cc1,-1,x,x,x,x
N#Cc1ccc(-c2cccc3nccn23)cc1,2,-3,178*,4,x
COc1ccc(C(=O)Nc2ccc3c(c2)C(=O)N(C)C[C@@H](OC)[C@@H](C)CN(C(C)=O)[C@@H](C)CO3)cc1,0,x,x,x,x
CCCCn1c(=NC(=O)c2ccco2)c(C(=O)OCC)cc2c(=O)n3cccc(C)c3nc21,x,-2,173*,6,5
Cc1ccc2nc(NC(=O)CN3CCN(c4ccccn4)CC3)sc2c1,-3,0,5,4,-1
CC=Cc1ccc2n(c1=O)C[C@H]1[C@H](CO)[C@@H](C(=O)NCC(F)(F)F)N(CCC)[C@@H]21 (mixture of isomers),-1,x,x,x,x
SMILES,BioA inh,FadD28 FP inh,Mtb FBA inh,GDH-TPI inh,3CLpro inhibitor
COc1ccc(/C=N/N(Cc2ccccc2)c2ccccc2)cc1O,21,12*,-3,8,1
CN1C(=O)c2cc(NC(=O)c3cccs3)ccc2OC[C@H]2O[C@@H](CC(=O)N3CCCCC3)CC[C@@H]21,1,x,x,x,x
CCOC(=O)c1oc2c(CN3CCN(C)CC3)c(O)c(CC)cc2c(=O)c1-c1nc2ccccc2s1,0,-3,1,5,x
COc1ccc2sc(-c3ccc(S(C)(=O)=O)cc3)c(C(=O)NCCCN3CCCC3=O)c2c1,-1,1,5,32*,x
CN1/C(=C/C(=O)COC(=O)C2COc3ccccc3O2)C(C)(C)c2ccccc21 (configuration not stated),-2,0,3,32*,x
Cc1ccc(NC(=O)Nc2nnc(CSCCOc3ccc(Cl)cc3)s2)cc1,x,-2,3,0,5
Cc1ccc(S(=O)(=O)c2c(N)n(CCCO)c3nc4ccccc4nc23)cc1,x,-3,143*,21,5
COc1ccc(OCC(=O)N/N=C/c2ccc(N(C)C)cc2)cc1,0,0,21,34*,4
Cc1cc(OCC(=O)NCC2CCC(C(=O)O)CC2)c2c3c(c(=O)oc2c1)CCC3 (configuration not stated),-1,-2,20,15,-1
COc1cc(OC)c(C(=O)C=Cc2ccc(OC)c(OC)c2)c(OC)c1,-2,-2,0,35*,x
COc1ccc(C=C2C(=O)OC(C)(C)OC2=O)cc1OC,-1,-1,5,8,2
CC(C)NC(=O)Nc1ccc2c(c1)C(=O)N([C@H](C)CO)C[C@H](C)[C@H](CN(C)CC1CCCCC1)OCCCC[C@H](C)O2,2,x,x,x,x
COc1ccc(/C=N\NC(=O)c2ccccc2F)cc1COc1ccc(F)cc1F,0,-6,-2,10,0
COc1ccc2c(C#CCCO)c(-c3ccc(S(C)(=O)=O)cc3)sc2c1,0,-2,+,29,x
Nc1ccc2nc(-c3ccccc3)[nH]c2c1,-1,-2,+,21,-1
Cc1cc(C(=O)Nc2cccc3c2O[C@@H](CN(C)C(=O)Nc2ccc4c(c2)OCO4)[C@@H](C)CN([C@@H](C)CO)C3=O)n(C)n1,-2,x,x,x,x
Cc1cccc(C(=O)NNC(=O)c2ccc(NS(=O)(=O)c3cccs3)cc2)c1C,0,13*,-4,0,x
COc1cc2cc(C(c3nnnn3C3CCCC3)N3CCCCC3)c(=O)[nH]c2cc1OC (configuration not stated),0,-4,0,4,2
Cc1ccccc1OCC(=O)N1CCC2(CC1)CC(=O)c1ccccc1O2,x,-4,7,0,x
Cc1ccc(SCc2c(C(=O)N/N=C/c3ccc(C)o3)nnn2-c2nonc2N)cc1,1,-2,2,39*,x
COc1cccc(C(=O)Nc2ccc3c(c2)OC[C@@H](C)N(C)C[C@H](C)[C@H](OC)CN(C)C3=O)c1,-2,x,x,x,x
CCCN1CCN(C(=O)c2cc3c(s2)-c2ccccc2OC3)CC1,17,-1,186*,33*,1
CCOCCn1c(=NC(=O)c2cc3ccccc3oc2=O)sc2cc(S(N)(=O)=O)ccc21,0,0,-1,46*,1
Cc1c(N2C(=O)CS/C2=N\N=C\c2ccccc2O)c(=O)n(-c2ccccc2)n1C,0,0,-1,32*,8

# Screening results (PubChem BioAssay)
